Only a sample is shown.
aSyn 5UTR act = Activators via SNCA 5'UTR binding, MLPCN; alpha-synuclein 5'UTR reporter, activators screen; actives 7.1% (n = 300,000); activity score, % (tested at 7.5 µM), hits read low; in the data active = activity score below about -60%
An asterisk follows results filed as active.

SMILES | aSyn 5UTR act
O=C1CC(c2ccc3c(c2)OCCO3)Oc2ccc([N+](=O)[O-])cc21 (configuration not stated) | -163*
COc1ccc(/C=C2\SC(=O)N(CCC(=O)Nc3ccccc3)C2=O)cc1OC | 82
COc1ccc(/C(C)=N/NC(=O)c2ccccc2N)cc1 | -92*
Cn1c2c(c(=O)n(C)c1=O)C(C(F)(F)F)(C(F)(F)F)N=C(c1ccc(Cl)cc1)N2 | 99
Nc1c(C(=O)Nc2ccccc2F)sc2nc(-c3ccco3)ccc12 | -118*
Cc1cc(C)cc(NC(=O)c2sc3nc(C)cc(C)c3c2N)c1 | -136*
CCc1ccc(Nc2ncccc2C#N)cc1 | -68*
CC(C)(C)c1ccc(/C=C2\SC(=O)N(CCNC(=O)c3cccc(S(=O)(=O)N4CCOCC4)c3)C2=O)cc1 | -89*
OCCN(CC#CCn1c2ccccc2c2ccccc21)CCO | 43
COc1ccc(C2=NN(C(N)=S)C(c3ccco3)C2)cc1 (configuration not stated) | -87*
O=C(CSCc1ccco1)N1CCc2ccccc21 | -83*
Clc1ccc2nc(COc3ccccc3)[nH]c2c1 | -151*
CSc1nc(N)c(C(=O)Nc2ccc([N+](=O)[O-])cc2)s1 | -66*
Cc1cc(C(=O)COC(=O)c2ccccc2O)c(C)n1Cc1cccs1 | 93
Cc1sc(NC(=O)c2cccs2)c(C(N)=O)c1C | -255*
O=C(Nc1ccc(CN2CCOCC2)cc1)c1ccc(Br)cc1 | -173*
CCOC(=O)/C(C#N)=C/N=c1ccc(C)cn1C | -88*
CC1CCN(c2ccc(NC(=O)c3ccccc3[N+](=O)[O-])cc2)CC1 | -70*
N/C(=N\OC(=O)CC1CCCCC1)c1cccc(Br)c1 | -84*
O=C(N/N=C/c1ccccc1[N+](=O)[O-])c1cccs1 | -125*
O=C(COc1ccccc1Cl)NC(=S)N1CCc2ccccc21 | -87*
Cc1nc(-c2cccc(N)c2)cs1 | -63*
O=C(O)c1cccc(COc2ccc(CO)cc2Cl)c1 | 105
O=C(c1noc2c1CCc1ccccc1-2)N1CCOCC1 | -72*
NC(=O)c1ccccc1NC(=O)COc1ccc(Cl)cc1 | -101*
SMILES | aSyn 5UTR act
O=C1CC(c2ccco2)CC2=C1C1c3ccccc3C(=O)N1c1ccccc1N2 (configuration not stated) | -114*
CSCC[C@@H](C(=O)Nc1ccc2c(c1)OCCO2)N1Cc2ccccc2C1=O | -85*
O=C(CSc1ncnc2ccccc12)c1cccs1 | -137*
Cc1ccc2nc(-c3ccc(NC(=O)CN4CCN(c5ccccn5)CC4)cc3)sc2c1 | -146*
CCC(=O)N1CCN(c2nc3ccccc3s2)CC1 | -105*
COc1cc(C(=O)NC(=S)NNC(=O)c2cnccn2)cc(OC)c1OC | 79
Cc1ccc(NC(=O)Nc2cccc([N+](=O)[O-])c2)nc1 | -113*
Cc1cc(NC(=O)c2ccco2)ccc1-n1cnnn1 | -77*
COCCn1cnnc1SCC(=O)Nc1ccccc1C(=O)Nc1ccc2c(c1)OCO2 | -70*
COc1ccc(-c2cn3cccc(C)c3n2)cc1Br | -259*
CCOC(=O)c1cn2nc(Oc3ccc(C)cc3)ccc2n1 | -75*
O=C(Cc1ccccc1F)Nc1ccc(SC(F)F)cc1 | -137*
COc1cccc(-c2nc3sc4c(c3c(=O)[nH]2)CCCCC4)c1 | -267*
N#C/C(=C\c1ccc(OCc2ccc(C(=O)O)cc2)cc1)C(=O)N1CCOCC1 | 93
COc1cccc(/C=N/Nc2cc(N3CCOCC3)ncn2)c1O | 72
Cc1nc2ccc(-c3nc4ccccc4[nH]3)cc2[nH]1 | -120*
Cc1cc(C)c(-c2csc(NC(=O)/C=C/c3cccs3)n2)c(C)c1 | 38
O=[N+]([O-])/C(C(Cl)=C(Cl)Cl)=C(\Sc1ccccc1)N1CCCCC1 | -116*
Cc1cnc(C(=O)Nc2ccc(N3CCN(C(=O)OC(C)(C)C)CC3)cc2)cn1 | -89*
COc1ccc2c(c1OC)C(=O)N(c1cccc(C(F)(F)F)c1)C2 | -192*
CCOC(=O)c1sc(NC(=O)CCc2ccccc2)nc1C | -146*
Cc1cccc(-n2ncc3c(N(CCO)CCO)ncnc32)c1 | -106*
Cc1ccc(CONC(=O)c2ccccc2)cc1 | -101*
O=C(N/N=C/c1cc(Br)cs1)c1ccc2c(c1)OCCO2 | -344*
Cc1csc(NC(=O)c2ccoc2C)n1 | -191*
SMILES | aSyn 5UTR act
CC(/C=C/c1ccccc1)=N/NC(=O)c1cnccn1 | -120*
COc1ccccc1C(=O)Nc1nsc(-c2ccccc2)n1 | -152*
Cc1cc(/C=N/Nc2ccc([N+](=O)[O-])cn2)c(C)n1-c1ccccc1 | -137*
CCOc1ccc(N=c2scc(-c3ccccc3)n2CCO)cc1 | -104*
Cc1ccc(NC(=O)CN2CCCCCC2)c(Br)c1 | -204*
COc1ccc(NC(=S)Nc2cccc3cnccc23)cc1 | -72*
O=C(COc1ccccc1Cl)NCc1ccccc1 | -72*
COc1ccc(NC(=O)Nc2ccccn2)cc1OC | -79*
CCOC(=O)c1sc(=NC(=O)c2ccc(C)cc2)n(C)c1C | -196*
COc1ccc(N=C2NC(=O)/C(=C/c3ccco3)S2)cc1 | -127*
c1cncc(-c2noc(-c3cccc4ccccc34)n2)c1 | -225*
Cc1nc(N)sc1-c1csc(Nc2cccc(O)c2)n1 | -79*
Fc1cccc(F)c1/C=N/Nc1ccccn1 | -230*
O=C(Nc1ccc(Br)cc1)c1cc2ccccn2n1 | -117*
Cc1nc2cc(-c3ccccc3)ccc2o1 | -67*
O=C(Nc1nccs1)OCc1ccccc1 | -80*
O=C(Nc1nnc(S(=O)(=O)N2CCN(c3ccc(F)cc3)CC2)s1)c1ccccc1 | -63*
COc1ccc2c(c1OC)C(=O)OC2Nc1nc(-c2ccc(-c3ccccc3)cc2)cs1 (configuration not stated) | -233*
C#CCOCCOCCOCCNc1nc(N2CCN(C(=O)CCCCCCCCCCNC(=O)[C@H](CCCCN)n3cc(CCCC(=O)O)nn3)CC2)nc(N2CCN(C(=O)CCCCCCCCCCNC(=O)[C@H](CCCN=C(N)N)n3cc(C[C@@H](C)CC)nn3)CC2)n1 | -132*
CCOc1ccc2oc(C(=O)NCC3CCCO3)c(C)c2c1 (configuration not stated) | -100*
Cc1ccc(NC(=O)c2cnccn2)nc1 | -78*
Cc1ccc(CN=c2c([N+](=O)[O-])nn(-c3ccc4c(c3)OCCO4)n2O)cc1 | -132*
Cc1c2ccccc2nc2c(F)c(N(C)C)c(F)c(F)c12 | -78*
S=C(N/N=C1\CCc2ccccc21)NC1CCCCC1 | -106*
Cc1ccc2nc(C(O)C(O)c3nc4ccc(C)cc4[nH]3)[nH]c2c1 (configuration not stated) | -159*
SMILES | aSyn 5UTR act
Cc1ccc(C(=O)c2sc3nc4c(cc3c2N)CCC4)cc1 | -132*
CCOc1ccc(C(=O)O/N=C(\N)c2ccccn2)cc1 | 62
c1ccc2c(Oc3ccc4c(c3)OCO4)nncc2c1 | -71*
CC(=O)Nc1ccc2nc(C)n(Cc3ccc(Cl)cc3)c(=O)c2c1 | -78*
Cn1c(SCc2ccccc2)nnc1-c1ccco1 | -120*
O=C(Nc1ccc(CN2CCCCC2)cc1)Nc1ccccc1Cl | -90*
COc1ccc(-c2nnc(N(C)C(=O)C3CCOC3)s2)cc1 (configuration not stated) | -66*
COc1ccc(C(=O)CNc2ccc3ccccc3c2)cc1 | -70*
Cc1nnc(SCC(=O)NC(=O)Nc2ccc3c(c2)OCCO3)n1N | -114*
COc1cccc(-c2cc(C(=O)N3C(C)CCCC3C)no2)c1 (configuration not stated) | -147*
COc1ccc2[nH]c(C(=O)NCCc3ccccc3)cc2c1 | -92*
CCN(CC)C(=S)SCC(=O)c1ccccc1 | -165*
O=C1C(C=NCc2cccnc2)=C(O)c2ccccc21 | -186*
N/C(=N\OC(=O)CSc1ccccc1)c1ccccn1 | -88*

Bioassay records: PubChem BioAssay, Broad Institute
